Compound activity deposited in PubChem by National Center for Advancing Translational Sciences (NCATS).
DT40 TDP1 CPT – qHTS for Inhibitors of human tyrosyl-DNA phosphodiesterase 1 (TDP1): qHTS in cells in presence of CPT; chicken DT40 Tdp1-/-;hTDP1 cells + 20 nM CPT, ATP luminescence, 48 h; Potency, µM (doses to about 46.2 µM), for inactives: at the top dose activity change, negative = growth inhibition, actives largely listed as inhibitors; 420,000 compounds, 12% hits; AID 686979, 2013; also: potency is read from the fitted curve at half-maximal effect; nearly all actives have a fitted effect of over 55% in size
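Chicken DT40 Tdp1-/- cells stably complemented with human TDP1 were seeded at 400 cells/well in medium containing 20 nM camptothecin, exposed to pin-transferred compounds, and grown at 37 °C for at least 48 hr. Viability was read as ATP luminescence.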
TDP1 cell noCPT – qHTS for Inhibitors of human tyrosyl-DNA phosphodiesterase 1 (TDP1): qHTS in cells in absence of CPT | 420,000 compounds, 15% hits | Potency, µM (top dose mostly 46.2 µM), for inactives: top-dose activity change, negative = growth inhibition, hits mostly inhibitors | AID 686978, 2013 | DT40 Tdp1-/- hTDP1 cells, no CPT, ATP luminescence, 48 h; also: potency is read from the fitted curve at half-maximal effect; nearly all actives have a fitted effect of over 55% in size
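Camptothecin absent (DMSO only). Human TDP1-complemented DT40 knockout cells, 400 cells/well, 37 °C for minimum 48 hr; ATP measured via CellTiter-Glo, 30 min dark incubation, luminescence.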
HT1080 IDH1KD tx – qHTS for induction of synthetic lethality in tumor cells producing 2HG: qHTS for the HT-1080-IDH1KD cell line; HT-1080 IDH1 knockdown viability, ATP luminescence, 48 h; Potency, µM (titrated, usually from 46.1 µM), inactives show at the highest dose activity, negative = toxicity, hits mostly cytotoxic; 360,000 compounds, 2% hits; AID 686971, 2013;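 also: potency is read from the fitted curve at half-maximal effect; 0% = DMSO wells and -100% = cell-free medium wells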
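Cytotoxicity counter-line: IDH1KD HT-1080, 48 h, CellTiter-Glo. Curves classed by r2, magnitude and activity.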
ALOX12 inh – Primary qHTS assay for inhibitors of human arachidonate 12S-lipoxygenase (ALOX12): Round 2. Polyunsaturated fatty acid lipoxygenase ALOX12 (Homo sapiens), P18054. purified 12hLO, xylenol orange hydroperoxide absorbance. Potency, µM (titrated, usually from 108 µM), inactives show top-dose activity change, negative = inhibition, usual class: inhibitors. 580,000 compounds, 1.1% hits. AID 1671190, 2021; also: potency is read from the fitted curve at half-maximal effect
Target sequence (P18054 whole entry, looked up): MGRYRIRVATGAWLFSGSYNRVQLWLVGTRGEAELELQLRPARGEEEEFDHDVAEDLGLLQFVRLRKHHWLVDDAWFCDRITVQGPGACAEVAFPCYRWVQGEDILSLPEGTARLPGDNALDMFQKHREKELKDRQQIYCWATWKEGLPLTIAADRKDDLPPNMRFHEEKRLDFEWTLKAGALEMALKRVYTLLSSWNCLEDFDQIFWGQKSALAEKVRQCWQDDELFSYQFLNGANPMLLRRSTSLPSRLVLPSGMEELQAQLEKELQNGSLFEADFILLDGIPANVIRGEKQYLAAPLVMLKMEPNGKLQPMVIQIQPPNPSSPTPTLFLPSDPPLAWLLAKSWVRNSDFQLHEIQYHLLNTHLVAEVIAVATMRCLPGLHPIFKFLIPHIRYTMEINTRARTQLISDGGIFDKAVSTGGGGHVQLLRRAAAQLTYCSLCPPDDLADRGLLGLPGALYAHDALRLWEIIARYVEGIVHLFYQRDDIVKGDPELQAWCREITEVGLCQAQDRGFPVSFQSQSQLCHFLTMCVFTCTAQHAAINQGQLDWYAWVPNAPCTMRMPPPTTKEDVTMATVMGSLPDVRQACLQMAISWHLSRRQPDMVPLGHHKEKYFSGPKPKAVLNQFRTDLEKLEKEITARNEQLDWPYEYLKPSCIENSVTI
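Purified human 12hLO (150 nM final) in 25 mM Hepes, 0.01% Triton X-100, pH 7.0 was preincubated 15 min at room temperature with compound. Then 40 uM arachidonic acid was added, 30 min. Hydroperoxide was read by Fe-XO absorbance ratio 573/405 nm.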
HT1080NT lethal – qHTS for induction of synthetic lethality in tumor cells producing 2HG: qHTS for the HT-1080-NT fibrosarcoma cell line. Potency, µM (top dose mostly 46.1 µM), for inactives: top-dose activity, negative = less viability, hits mostly cytotoxic. HT-1080-NT fibrosarcoma viability, CellTiter-Glo ATP luminescence, 48 h. AID 686970, 2013. 360,000 compounds, 1.6% hits;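 also: NT is the 2HG producing partner of a matched IDH1 knockdown line; potency is read from the fitted curve at half-maximal effect; 0% = DMSO-treated cells and -100% = media-only wells without cells; nearly all actives have a fitted effect of over 55% in size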
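Fibrosarcoma NT cells, 750 per well in 5% FBS RPMI, were exposed to compound for 48 hours. Viability: CellTiter-Glo luminescence.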
IL1B secr inh – qHTS for Inhibitors of Inflammasome Signaling: IL-1-beta AlphaLISA Primary Screen | THP-1 LPS/ATP IL-1B secretion, AlphaLISA, 16 h; hits give low values | activity change, % at 57.5 µM | 360,000 compounds, 4.7% hits; in the data active = activity change below about -50%; inconclusive = mostly about -30% to -49%
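THP-1 cells pretreated 1 hr with compounds (up to 57.5 uM final), then stimulated with LPS (250 ng/mL final) plus ATP (1.25 mM final); secreted IL-1B measured by AlphaLISA after 16 hr, decreased signal indicating inhibition.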
Numbers without * were called inactive; ? = inconclusive; . = no result given; ! = repeats disagree; [ ] = remark or other dose. This excerpt belongs to a sample that is enriched for hits. Unless noted, calls follow the shape of the dose curve; as a rule, active = well fitted curve in the direction sought with a large enough effect; inconclusive = small, poorly fitted or top-dose-only effect, or another doubt; inactive = no such curve, though single readings can be large; an effect the other way counts as inactive or inconclusive. Unless noted, % is scaled to controls: 0 for no effect and ±100 for the full control effect.

SMILES | DT40 TDP1 CPT | TDP1 cell noCPT | HT1080 IDH1KD tx | ALOX12 inh | HT1080NT lethal | IL1B secr inh
Cc1cc(C(=O)N2C[C@@H]3CCCN4CCC[C@@H]([C@H]34)[C@H]2CCCC(=O)N2CCOCC2)nn1C | . | . | . | 12.8% | . | .
Cn1c2ccccc2c(=O)c2cc(C#CC3=CCCCC3)ccc21 | 7.31µM* | 18.4µM* | -6.2% | -27.8% | 4.2% | 0.0
O=C(C[C@H]1C[C@H](C(=O)N2CCCCC2)[C@@]2(CCc3ccccc3)c3[nH]c4ccc(Cl)cc4c3CCN2C1=O)NCc1ccco1 | 7.31µM* | 8.2µM* | 4.3% | ? | 4.1% | -19.4
Cc1ccc(-c2[nH]ncc2CN2C[C@@H](CO)[C@H](NC(=O)C3CC3)C2)cc1 | . | . | . | 34.5% | . | .
CC(NC(=O)c1cc(-c2cccs2)nc2ccccc12)C(C)(C)C (stereo unspecified) | . | . | . | -38.1% | . | .
COc1ccc(-c2cc(C(F)(F)F)nc(SCC(=O)N(C)Cc3ccccc3)n2)cc1 | 23.1µM* | ? | . | -13.8% | . | .
CN(C)S(=O)(=O)c1ccc(-c2nc(C#N)c(N3CCN(c4cccc(Cl)c4)CC3)o2)cc1 | . | . | . | -40.4% | . | .
N#Cc1ccc(/C=C/C(=O)c2ccc3c(c2)OCO3)cc1 | 16.4µM* | 23.1µM* | ? | -5.0% | ? | -68.7*
Cc1[nH]c2ccccc2c1/C=N/NC(=O)c1ccccc1 | -14.8% | ? | -2.0% | 34.5% | 2.8% | 20.0
COc1cc(-c2nc3ccc(C)cn3c2NCc2ccccc2)ccc1-c1cccc(Cl)c1 | ? | ? | -11.4% | ? | ? | -6.8
O=C(CCCN1C(=O)/C(=C\c2ccccc2)SC1=S)Nc1ccc(O)cc1C(=O)O | -14.3% | -4.7% | 4.3% | ? | 7.1% | 4.5
COc1cccc(/C=N/N2CCN(C3c4ccccc4-c4ccccc43)CC2)c1O | ? | 16.4µM* | 1.2% | 7.0% | -2.5% | -6.4
O=C(Cc1nc(-c2ccc([N+](=O)[O-])cc2)cs1)Nc1ccccc1 | 22.4µM* | 15.8µM* | -5.0% | 8.2% | 0.4% | -24.4
O=C(c1cccs1)N(Cc1cc2ccccc2[nH]c1=O)c1ccccc1 | 13µM* | 10.3µM* | -2.1% | 1.0% | 15.5% | -15.9
O=C(NCC1(COc2cnccn2)C[C@@H](O)[C@@H](O)C1)Nc1cccnc1 (stereo partly specified) | . | . | . | 25.1µM* | . | .
COc1ccc2cc(COC(=O)C3CCN(S(=O)(=O)c4ccccc4F)CC3)ccc2c1 | . | . | . | -2.4% | . | .
O=C(c1ccncc1)N(Cc1ccccc1)Cc1nc2ccccc2c(=O)[nH]1 | -0.3% | -8.9% | -1.9% | -4.8% | -7.4% | 15.1
COc1ccc(NC(=O)c2ccc(CN3C(=O)NC4(CCOCC4)C3=O)cc2)cc1OC | . | . | . | 27.8% | . | .
COc1ccc(Cc2nnc(N/N=C/c3ccc(N(C)C)cc3)[nH]c2=O)cc1OC | -21.7% | -5.2% | -1.6% | 21.8% | 1.9% | 1.6
CN(C)c1ccc(N=NS(=O)(=O)O)cc1 | 21.7µM* | 24.3µM* | . | ? | . | .
O=c1c(-c2cccc(C(F)(F)F)c2)ccc2n1C[C@H]1C[C@@H]2CN(S(=O)(=O)c2ccccc2)C1 | . | . | . | -1.9% | . | .
O=C(Nc1ccc2c(c1)OCO2)C1CCN(c2ccc3nncn3n2)CC1 | . | . | . | -13.2% | . | .
COc1ccc(NC(=S)Nc2ccccc2)c(OC)c1 | ? | -23.1% | -1.4% | -6.8% | 1.0% | -17.6
CCCn1c(=O)n(CCC(=O)N(C)CC(=O)Nc2cccc(F)c2)c2ccccc21 | . | . | . | 10.2% | . | .
COCCCNC(=O)C(=O)Nc1ccc2c(c1)N(S(=O)(=O)c1cccs1)CCC2 | 0.651µM* | 0.581µM* | 2.31µM* | 2.3% | ? | 19.3
SMILES | DT40 TDP1 CPT | TDP1 cell noCPT | HT1080 IDH1KD tx | ALOX12 inh | HT1080NT lethal | IL1B secr inh
Cn1cc(C(=O)NCCCN2CCCCCC2=O)c2ccccc21 | . | . | . | 5.7% | . | .
Cc1ccc(C)c(NCC(=O)c2ccc(Cl)cc2)c1 | ? | ? | 0.1% | 35.5µM* | -5.0% | -24.2
C#CCNc1cc(-c2ccccc2)nc2ncnn12 | -6.9% | 2.5% | 5.9% | -4.7% | -0.9% | 21.4
CC(C)(C)[C@@H]1C=C(C(=O)N2CCN(Cc3ccccc3)CC2)O[C@H](OCc2ccc(CO)cc2)C1 | 13µM* | ? | -5.0% | 11.5% | -2.0% | -2.5
Cc1noc(C)c1CC(=O)NC1CCc2nn(CC3CC3)c(=O)n2CC1 (stereo unspecified) | . | . | . | 5.2% | . | .
CCOc1ccc(CCNC(=O)c2oc3c(c2C)-c2[nH]ncc2CC3)cc1OCC | ? | ? | 5.3% | 9.5% | 0.0% | -2.9
CCOC(=O)C1=C(C)NC(C)=C(C(=O)OCC)C1C(=O)OCC(=O)NC1CCCCC1 | 25.9µM* | 23.1µM* | -15.2% | -1.2% | 1.7% | ?
Cc1ccc(C(=O)Nc2ccc3nc(N4CCCCC4)cc(C)c3c2)cc1F | ? | 23.1µM* | . | -29.2% | . | .
Cc1csc(N2CCCC2c2nc3cc(Cl)c(N4CCCCC4)cc3n2CCCO)n1 (stereo unspecified) | ? | 16.4µM* | -16.1% | 3.0% | -3.2% | -15.7
Cc1ccc(C)c(-n2nnnc2SCC(=O)Nc2cc(C)nn2-c2ccccc2C)c1 | . | . | . | 11.9% | . | .
COc1ccc2oc(C(=O)Nc3ccc(S(=O)(=O)N(C)C4CCN(C)CC4)cc3)c(C)c2c1 | ? | 18.4µM* | 18.4µM* | 94.1% | 23.1µM* | ?
CSc1ccc2nnc(-c3ccc(C)cc3)n2n1 | ? | 11.2µM* | . | . | . | .
CC1=NN(C(=O)COc2ccccc2)C(O)(c2ccccc2)C1 (stereo unspecified) | 5.8µM* | ? | 6.1% | -16.5% | 9.7% | 13.1
CCOc1ccccc1CN1CCC2(CCN(C(=O)Nc3ccccc3)CC2)Oc2ccccc21 | . | . | . | 25.1µM* | . | .
Cc1ccc(C2(c3ccccc3)NC(=O)N(CC(=O)NC3CCCCC3)C2=O)cc1C (stereo unspecified) | ? | 18.4µM* | -21.2% | -27.0% | -3.4% | -19.6
CCOc1cc(N2CCOCC2)c(OCC)cc1NC(=O)c1ccc(OC(C)C)cc1 | ? | 20.6µM* | -1.9% | -0.5% | 1.5% | 7.2
Cc1cc(=O)oc2cc(OCC3CC(c4ccc(N(C)C)cc4)=NO3)ccc12 (stereo unspecified) | -18.6% | -20.1% | -6.0% | 0.0% | -0.3% | 49.8
CC(C#N)On1c(SC(C)C#N)nc2ccccc2c1=O (stereo unspecified) | -2.7% | -1.8% | -0.4% | 0.0% | 0.0% | 11.7
Fc1ccccc1-c1csc(=Nc2cccnc2)n1CC1CCCO1 (stereo unspecified) | ? | ? | -23.4% | -12.9% | -20.9% | -66.5*
